From the supplement of paper PMC11732987, “Enantioselective OTUD7B fragment discovery through chemoproteomics screening and high-throughput optimisation” (Communications Chemistry, 2025)

Columns and labels:
Experiment in all cases: log2 ratio of Biotin-Ahx-Ub-VS probe labelling (fragment/DMSO); higher = less target engagement (more negative = stronger competition), active = hit call of the paper (q ≤ 0.05, log2 ratio ≤ -1)
Conditions in all cases: compound concentration: 200 uM; treatment time: 3 h
USP34 = USP34 (UniProt Q70CQ2)
USP34, sequence (Q70CQ2 whole entry, the tested form may be a part): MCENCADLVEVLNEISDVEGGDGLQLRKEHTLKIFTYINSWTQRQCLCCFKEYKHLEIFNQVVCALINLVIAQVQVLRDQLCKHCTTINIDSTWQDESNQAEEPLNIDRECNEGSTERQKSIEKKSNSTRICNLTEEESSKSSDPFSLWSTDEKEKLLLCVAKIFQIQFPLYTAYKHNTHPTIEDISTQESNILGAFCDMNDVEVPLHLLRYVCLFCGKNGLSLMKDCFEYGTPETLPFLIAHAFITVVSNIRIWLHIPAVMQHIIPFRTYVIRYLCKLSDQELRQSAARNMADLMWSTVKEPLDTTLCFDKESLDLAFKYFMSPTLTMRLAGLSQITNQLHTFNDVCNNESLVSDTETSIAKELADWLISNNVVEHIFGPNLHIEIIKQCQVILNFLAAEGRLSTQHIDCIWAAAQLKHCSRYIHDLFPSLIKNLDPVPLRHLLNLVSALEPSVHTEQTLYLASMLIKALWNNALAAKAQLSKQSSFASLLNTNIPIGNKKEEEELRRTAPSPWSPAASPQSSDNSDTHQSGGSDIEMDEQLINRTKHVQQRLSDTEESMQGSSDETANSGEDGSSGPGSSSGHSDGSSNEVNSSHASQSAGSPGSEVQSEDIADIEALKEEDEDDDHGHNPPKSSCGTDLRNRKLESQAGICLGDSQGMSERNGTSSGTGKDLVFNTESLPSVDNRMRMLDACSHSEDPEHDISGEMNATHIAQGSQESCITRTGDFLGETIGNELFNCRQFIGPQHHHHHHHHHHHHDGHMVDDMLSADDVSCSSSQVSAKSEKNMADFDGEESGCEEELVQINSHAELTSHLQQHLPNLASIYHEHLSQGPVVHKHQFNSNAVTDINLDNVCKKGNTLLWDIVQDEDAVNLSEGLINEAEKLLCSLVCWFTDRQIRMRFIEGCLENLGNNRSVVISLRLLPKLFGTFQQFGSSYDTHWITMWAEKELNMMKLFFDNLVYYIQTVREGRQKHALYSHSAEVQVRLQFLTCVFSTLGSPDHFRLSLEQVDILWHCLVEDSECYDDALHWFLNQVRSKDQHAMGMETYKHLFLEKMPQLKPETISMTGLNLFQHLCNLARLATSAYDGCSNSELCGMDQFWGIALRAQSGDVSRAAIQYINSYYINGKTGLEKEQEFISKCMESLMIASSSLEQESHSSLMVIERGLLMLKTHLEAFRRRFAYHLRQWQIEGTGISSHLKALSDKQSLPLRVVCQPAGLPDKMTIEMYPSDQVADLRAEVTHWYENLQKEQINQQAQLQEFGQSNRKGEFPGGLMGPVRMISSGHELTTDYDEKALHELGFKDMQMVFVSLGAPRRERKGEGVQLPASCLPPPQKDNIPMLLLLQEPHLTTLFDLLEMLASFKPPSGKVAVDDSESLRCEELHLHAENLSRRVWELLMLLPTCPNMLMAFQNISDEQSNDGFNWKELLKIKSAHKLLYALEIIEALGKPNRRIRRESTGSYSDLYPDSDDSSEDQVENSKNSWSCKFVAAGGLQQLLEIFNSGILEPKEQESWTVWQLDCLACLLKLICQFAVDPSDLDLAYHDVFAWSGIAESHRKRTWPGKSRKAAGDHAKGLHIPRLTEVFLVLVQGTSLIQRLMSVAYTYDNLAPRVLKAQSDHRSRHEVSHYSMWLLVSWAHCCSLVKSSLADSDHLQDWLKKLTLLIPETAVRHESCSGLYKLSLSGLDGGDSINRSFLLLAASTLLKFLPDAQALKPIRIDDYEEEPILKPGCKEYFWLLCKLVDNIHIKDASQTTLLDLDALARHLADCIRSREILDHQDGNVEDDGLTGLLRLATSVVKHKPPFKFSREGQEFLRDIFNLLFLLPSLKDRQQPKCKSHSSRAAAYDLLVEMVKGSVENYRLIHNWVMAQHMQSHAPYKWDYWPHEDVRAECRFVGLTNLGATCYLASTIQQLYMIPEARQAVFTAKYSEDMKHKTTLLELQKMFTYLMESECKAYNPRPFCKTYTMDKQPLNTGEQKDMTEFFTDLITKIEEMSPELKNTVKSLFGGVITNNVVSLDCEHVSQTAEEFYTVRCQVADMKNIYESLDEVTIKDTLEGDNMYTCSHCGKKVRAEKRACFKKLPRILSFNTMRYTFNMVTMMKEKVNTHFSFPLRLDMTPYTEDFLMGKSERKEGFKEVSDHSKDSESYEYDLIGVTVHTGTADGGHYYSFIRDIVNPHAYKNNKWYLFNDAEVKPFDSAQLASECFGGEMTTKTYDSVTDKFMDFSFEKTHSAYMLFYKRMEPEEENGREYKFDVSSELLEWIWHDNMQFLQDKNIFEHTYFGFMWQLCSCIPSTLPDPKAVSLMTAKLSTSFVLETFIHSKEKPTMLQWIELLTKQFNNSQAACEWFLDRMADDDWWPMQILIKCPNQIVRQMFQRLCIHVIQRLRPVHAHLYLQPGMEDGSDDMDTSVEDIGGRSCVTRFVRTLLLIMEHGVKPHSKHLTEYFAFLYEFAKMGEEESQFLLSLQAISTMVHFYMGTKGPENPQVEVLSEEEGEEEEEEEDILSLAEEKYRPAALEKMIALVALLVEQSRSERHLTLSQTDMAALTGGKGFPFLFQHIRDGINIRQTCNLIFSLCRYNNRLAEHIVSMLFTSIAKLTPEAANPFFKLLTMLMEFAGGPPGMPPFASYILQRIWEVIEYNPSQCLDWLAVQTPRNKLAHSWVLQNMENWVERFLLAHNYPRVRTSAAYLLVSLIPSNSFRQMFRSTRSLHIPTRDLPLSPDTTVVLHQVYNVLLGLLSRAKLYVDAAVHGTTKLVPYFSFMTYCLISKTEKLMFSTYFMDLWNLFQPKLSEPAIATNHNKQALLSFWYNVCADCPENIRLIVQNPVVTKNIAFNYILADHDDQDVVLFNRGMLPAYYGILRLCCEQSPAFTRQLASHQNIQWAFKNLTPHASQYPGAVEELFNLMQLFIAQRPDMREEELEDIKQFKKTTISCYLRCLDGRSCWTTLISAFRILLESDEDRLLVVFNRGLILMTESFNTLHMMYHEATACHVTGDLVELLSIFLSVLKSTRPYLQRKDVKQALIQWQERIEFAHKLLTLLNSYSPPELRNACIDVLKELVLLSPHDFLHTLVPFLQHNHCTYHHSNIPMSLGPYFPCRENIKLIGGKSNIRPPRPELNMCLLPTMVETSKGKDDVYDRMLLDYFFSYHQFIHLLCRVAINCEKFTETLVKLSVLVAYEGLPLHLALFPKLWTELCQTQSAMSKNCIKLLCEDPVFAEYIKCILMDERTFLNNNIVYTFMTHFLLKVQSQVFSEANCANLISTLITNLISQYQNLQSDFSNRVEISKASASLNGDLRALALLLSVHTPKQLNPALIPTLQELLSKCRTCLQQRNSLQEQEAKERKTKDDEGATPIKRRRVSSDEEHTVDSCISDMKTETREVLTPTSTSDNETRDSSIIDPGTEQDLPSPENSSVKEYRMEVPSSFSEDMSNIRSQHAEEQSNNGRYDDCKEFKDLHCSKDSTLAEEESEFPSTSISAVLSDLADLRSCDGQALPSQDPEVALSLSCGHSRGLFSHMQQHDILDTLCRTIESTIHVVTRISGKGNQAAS
Procedure, shortened: (§1)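 Labelled DUBs from HEK293T lysate were NeutrAvidin-enriched, digested with LysC and trypsin, and run by diaPASEF LC-MS/MS. Before that, each 495 µg sample in Tris/CHAPS/IGEPAL buffer with protease inhibitors was treated in triplicate with fragment at 200 µM or vehicle for 3 h, then with Biotin-Ahx-Ub-VS at 0.5 µM final for 1 h. Values are average log2 ratios of fragment over vehicle by unpaired t-test, based on global-median-normalised Spectronaut label-free quantities from proteins with ≥2 unique peptides.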

USP36 = biological target: T1, USP36 (UniProt Q9P275)
T1 sequence (whole entry): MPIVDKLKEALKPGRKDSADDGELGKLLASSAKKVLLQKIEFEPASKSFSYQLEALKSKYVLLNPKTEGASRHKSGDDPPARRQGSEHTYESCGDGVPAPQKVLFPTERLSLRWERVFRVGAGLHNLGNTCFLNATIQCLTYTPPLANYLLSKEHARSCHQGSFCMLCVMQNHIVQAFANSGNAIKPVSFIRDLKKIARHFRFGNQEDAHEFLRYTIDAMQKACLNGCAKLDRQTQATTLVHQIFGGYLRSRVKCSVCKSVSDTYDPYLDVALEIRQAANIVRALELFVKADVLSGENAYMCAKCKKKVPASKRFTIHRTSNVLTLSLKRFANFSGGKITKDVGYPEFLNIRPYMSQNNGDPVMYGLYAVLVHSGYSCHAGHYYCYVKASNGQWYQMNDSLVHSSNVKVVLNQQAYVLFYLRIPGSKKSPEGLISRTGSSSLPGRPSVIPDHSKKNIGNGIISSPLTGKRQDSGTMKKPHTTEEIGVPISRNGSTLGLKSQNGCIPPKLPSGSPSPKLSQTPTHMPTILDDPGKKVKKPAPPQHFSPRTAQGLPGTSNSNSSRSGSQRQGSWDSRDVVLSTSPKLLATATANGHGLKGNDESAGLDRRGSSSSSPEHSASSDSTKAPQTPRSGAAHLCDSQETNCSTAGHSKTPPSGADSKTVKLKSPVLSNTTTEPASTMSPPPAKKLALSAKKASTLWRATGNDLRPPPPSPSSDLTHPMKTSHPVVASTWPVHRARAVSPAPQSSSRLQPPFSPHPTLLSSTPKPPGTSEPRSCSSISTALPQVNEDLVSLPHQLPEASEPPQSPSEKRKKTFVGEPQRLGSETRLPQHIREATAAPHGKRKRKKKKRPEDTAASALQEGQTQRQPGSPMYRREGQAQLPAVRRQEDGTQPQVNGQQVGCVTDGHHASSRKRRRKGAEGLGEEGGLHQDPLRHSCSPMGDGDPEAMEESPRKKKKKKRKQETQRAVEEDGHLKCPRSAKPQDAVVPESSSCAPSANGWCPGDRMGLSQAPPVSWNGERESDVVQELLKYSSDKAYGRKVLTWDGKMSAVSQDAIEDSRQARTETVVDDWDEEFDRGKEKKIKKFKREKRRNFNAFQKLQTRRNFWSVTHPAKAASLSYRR
Procedure, shortened: as §1

USP38 = biological target: T2, USP38 (UniProt Q8NB14)
T2 sequence (whole entry): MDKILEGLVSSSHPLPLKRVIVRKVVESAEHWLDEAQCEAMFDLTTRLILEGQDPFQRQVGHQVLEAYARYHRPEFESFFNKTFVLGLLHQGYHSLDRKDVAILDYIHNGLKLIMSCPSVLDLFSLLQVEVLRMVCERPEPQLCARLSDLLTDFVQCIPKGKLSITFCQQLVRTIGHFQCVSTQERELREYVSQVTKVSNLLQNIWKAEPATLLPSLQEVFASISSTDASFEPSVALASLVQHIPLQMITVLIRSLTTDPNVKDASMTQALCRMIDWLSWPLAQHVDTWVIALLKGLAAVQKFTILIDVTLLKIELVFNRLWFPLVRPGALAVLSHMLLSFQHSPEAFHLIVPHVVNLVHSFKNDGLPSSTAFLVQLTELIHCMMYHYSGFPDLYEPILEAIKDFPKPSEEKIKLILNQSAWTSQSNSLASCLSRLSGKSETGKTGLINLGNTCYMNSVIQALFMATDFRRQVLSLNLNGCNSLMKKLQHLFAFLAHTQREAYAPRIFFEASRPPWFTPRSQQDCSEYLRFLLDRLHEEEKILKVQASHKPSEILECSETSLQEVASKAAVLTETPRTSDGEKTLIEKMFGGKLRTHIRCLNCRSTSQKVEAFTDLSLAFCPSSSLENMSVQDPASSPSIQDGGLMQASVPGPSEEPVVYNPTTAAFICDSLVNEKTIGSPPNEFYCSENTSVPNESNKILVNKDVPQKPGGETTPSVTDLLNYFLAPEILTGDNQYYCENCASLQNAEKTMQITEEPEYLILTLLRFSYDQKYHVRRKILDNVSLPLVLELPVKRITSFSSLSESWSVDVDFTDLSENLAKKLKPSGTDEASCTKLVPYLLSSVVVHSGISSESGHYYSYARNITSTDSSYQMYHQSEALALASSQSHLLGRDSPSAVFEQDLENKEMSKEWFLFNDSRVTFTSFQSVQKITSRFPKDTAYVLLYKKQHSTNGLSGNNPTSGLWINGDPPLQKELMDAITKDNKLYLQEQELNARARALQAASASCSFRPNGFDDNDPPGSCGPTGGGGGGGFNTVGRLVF
Procedure, shortened: as §1

USP39 = biological target: T3, USP39 (UniProt Q53GS9)
T3 sequence (whole entry): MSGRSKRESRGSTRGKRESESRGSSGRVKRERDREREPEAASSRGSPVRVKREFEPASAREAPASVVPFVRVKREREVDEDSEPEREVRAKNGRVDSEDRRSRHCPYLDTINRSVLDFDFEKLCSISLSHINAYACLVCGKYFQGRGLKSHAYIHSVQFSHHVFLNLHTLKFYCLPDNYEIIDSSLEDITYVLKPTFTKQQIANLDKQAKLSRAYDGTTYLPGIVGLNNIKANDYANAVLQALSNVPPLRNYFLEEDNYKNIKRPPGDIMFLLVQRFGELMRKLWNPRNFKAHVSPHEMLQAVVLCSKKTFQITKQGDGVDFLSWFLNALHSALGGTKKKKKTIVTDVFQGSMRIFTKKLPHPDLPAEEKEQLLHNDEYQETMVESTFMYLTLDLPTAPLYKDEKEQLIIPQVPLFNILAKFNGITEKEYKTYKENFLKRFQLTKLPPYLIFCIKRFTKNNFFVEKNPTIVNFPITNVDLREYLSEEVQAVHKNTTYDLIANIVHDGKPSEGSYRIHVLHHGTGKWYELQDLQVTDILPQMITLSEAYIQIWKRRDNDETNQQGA
Procedure, shortened: as §1

USP4 = biological target: T4, USP4 (UniProt Q13107)
T4 sequence (whole entry): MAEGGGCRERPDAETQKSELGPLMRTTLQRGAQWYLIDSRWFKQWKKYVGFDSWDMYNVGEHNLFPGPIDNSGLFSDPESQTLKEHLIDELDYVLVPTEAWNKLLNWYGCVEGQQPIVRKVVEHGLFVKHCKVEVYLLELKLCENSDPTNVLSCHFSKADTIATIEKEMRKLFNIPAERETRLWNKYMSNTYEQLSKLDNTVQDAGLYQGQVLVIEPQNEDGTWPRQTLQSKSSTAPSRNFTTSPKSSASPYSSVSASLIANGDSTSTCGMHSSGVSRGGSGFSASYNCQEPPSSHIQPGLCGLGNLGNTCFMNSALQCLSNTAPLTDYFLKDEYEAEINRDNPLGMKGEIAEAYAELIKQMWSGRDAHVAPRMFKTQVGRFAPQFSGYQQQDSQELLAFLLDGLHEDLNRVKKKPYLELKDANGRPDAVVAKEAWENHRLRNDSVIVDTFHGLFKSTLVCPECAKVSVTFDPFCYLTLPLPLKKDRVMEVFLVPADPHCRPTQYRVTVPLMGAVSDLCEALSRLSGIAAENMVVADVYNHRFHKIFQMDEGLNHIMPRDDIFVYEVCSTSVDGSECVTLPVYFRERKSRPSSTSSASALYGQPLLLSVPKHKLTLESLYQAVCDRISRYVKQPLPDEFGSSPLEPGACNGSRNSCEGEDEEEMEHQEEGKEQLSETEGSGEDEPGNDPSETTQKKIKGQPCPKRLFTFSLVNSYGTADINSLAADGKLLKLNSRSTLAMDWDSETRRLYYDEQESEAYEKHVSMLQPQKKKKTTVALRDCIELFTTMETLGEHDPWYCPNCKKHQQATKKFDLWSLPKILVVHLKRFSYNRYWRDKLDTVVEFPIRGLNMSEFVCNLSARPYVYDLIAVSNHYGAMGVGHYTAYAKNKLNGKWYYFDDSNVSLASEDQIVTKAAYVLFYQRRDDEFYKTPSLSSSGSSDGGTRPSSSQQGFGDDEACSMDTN
Procedure, shortened: as §1

Measured: log2 ratio of Biotin-Ahx-Ub-VS probe labelling

CC(c1ccccc1)N(C)C(=O)CCl (stereo not given)
inactive: USP34 -0.323 | USP36 -0.306 | USP38 -0.0902 | USP39 -0.413 | USP4 -0.289
